Test [1] deals with Ubiquitin carboxyl-terminal hydrolase 1 (Homo sapiens) (UniProt O94782). The test is described as follows: Inhibitors of USP1/UAF1: Pilot qHTS (AID 504865).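 Note: rhodamine fluorescence freed from ubiquitin-rhodamine substrate followed over time; top concentration of the series differs between compounds; % is set by controls: 0 for no effect and ±100 for the full control effect; nearly all actives have a fitted effect of over 35% in size.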 The procedure, abridged:
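Deubiquitinase activity followed as kinetic rhodamine fluorescence release from 150 nM Ub-Rho. 1 nM USP1/UAF1 with compound, after 15 min room-temperature preincubation, in HEPES pH 7.8 buffer containing TCEP, EDTA, BSA and Tween-20.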

Test [2] concerns the target DNA dC->dU-editing enzyme APOBEC-3G (Homo sapiens) (UniProt Q9HC16). As to the kind of experiment: qHTS for inhibitors of Vif-A3G interactions: Validation (AID 588379). Note: 0% is about no effect. In outline: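 HeLa cells stably expressing Vif and A3G-eYFP, 700 cells/well, incubated overnight at 37 deg C, then exposed to compound overnight at 37 deg C. Inhibition of Vif-mediated degradation read as increased yellow fluorescence (Ex 488/Em 500-530) by laser-scanning cytometry.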

In test [3] the test system is Zika virus NS2B-NS3 protease. The test is described as follows: Primary screen GU AMC qHTS for Zika virus inhibitors (AID 1347154).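 Note: 0% = no-inhibitor control and -100% = no-enzyme control; nearly all actives have a fitted effect of over 70% in size.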 The procedure, abridged: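 Fluorogenic AMC-substrate cleavage by noncovalent NS2B-NS3 protease complex (25 nM, pH 8.0 Tris buffer with Tween 20) followed for 15 minutes at room temperature (~20% conversion). Percent inhibition from ex340/em450 signal change, fitted by 4-parameter Hill equation.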

The nature of test [4]: Primary qHTS for small molecule stabilizers of the endoplasmic reticulum resident proteome: Secreted ER Calcium Modulated Protein (SERCaMP) assay (AID 1508630). Note: % is set by controls: 0 for no effect and ±100 for the full control effect. In outline: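 GLuc-SERCaMP-expressing SH-SY5Y cells, pretreated 16 h with compound, are challenged with thapsigargin to empty ER calcium stores; after 4 h, coelenterazine is added directly to the medium and luminescence is imaged.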

Test [5] deals with Cytochrome P450 3A4 (Homo sapiens) (UniProt P08684). The test is described as follows: qHTS Assay for Inhibitors and Substrates of Cytochrome P450 3A4 (AID 884). Note: % is set by controls: 0 for no effect and ±100 for the full control effect; nearly all actives have a fitted effect of over 50% in size. In outline: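 20 nM human CYP3A4 with 25 uM Luciferin-PPXE (at KM) in 200 mM KPO4, preincubated 10 min with compound; NADPH regeneration started a 60 min RT reaction. Luciferin detected by luminescence, normalized to 57 uM ketoconazole as full inhibition.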

Test [6] is described as follows: Confirmation and Secondary Assay for Modulators of Hemoglobin Beta Chain Splicing at IVS2 654 locus (AID 910).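 Note: HeLa cells stably carrying EGFP split by mutant beta-globin IVS2-654 intron; per-well total GFP intensity by laser scanning cytometry after 2-day treatment; % of control where 0% means no effect.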 The procedure, abridged: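 Readout: per-well total peak green fluorescence (488 nm ex, 500–520 nm em) from objects 5–250 µm, reflecting correct splicing of an EGFP-654 reporter. Compounds were applied for 2 days at 37 °C to overnight-plated HeLa EGFP-654 cells; controls were DMSO and 500 nM IVS2-654 PNA.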

Test [7] is described as follows: Confirmation and Secondary Assay for Modulators of Hemoglobin Beta Chain Splicing at IVS2 705 locus (AID 930).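 Note: HeLa cells stably expressing the EGFP-705 splicing reporter; GFP fluorescence per well restored by corrected splicing of the IVS2-705 intron in EGFP; % of control where 0% means no effect.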 In outline: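 Splice-correction reporter: EGFP cDNA split by beta-globin intron 2 bearing the 705 mutation, stably in HeLa. Compound incubation 2 days, 37C; fluorescent objects 5-250 µm summed per well.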
Test [8] deals with Glucocorticoid receptor (Homo sapiens) (UniProt P04150). The test is described as follows: GR-GFP Redistribution (AID 450;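 active = compounds whose dose series gives a full or clear partial fitted curve of increased nuclear translocation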; note: potency is the fitted concentration of half-maximal effect). The settings on record: U2OS GR-GFP nuclear translocation, laser cytometry, 2 h.
Test [9] shares this target. As to the kind of experiment: GR-EFC Redistribution (AID 451; calls by dose curve; note: potency is the fitted concentration of half-maximal effect). The settings on record: CHO-K1 GR-EFC translocation, beta-gal luminescence, 2 h. The procedure, abridged: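 Translocation of GR-ED fusion to nuclear EA restores b-gal, read by luminescence after 1 h room-temperature detection. Engineered CHO-K1 biosensor cells, 1,000/well, exposed 2 h at 37 C to titrations up to 46 uM final.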

The target of test [10] is 3',5'-cyclic-AMP phosphodiesterase 4B (Homo sapiens) (UniProt Q07343). The test is described as follows: qHTS Assay for Inhibitors of PDE-IV (AID 607; active = well fitted activation curve with a large enough effect in the main read-out, with a control signal flat, not every such curve was filed as active; note: % of control where 0% means no effect). The procedure, abridged:
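The readout is membrane depolarisation from a cAMP-sensing CNG channel, detected with a potential dye at ex 535/em 590. Cells were HEK293-derived (endogenous PDE-IV) at 1000 cells/well, titrated up to 22.9 uM final.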

For test [11], the target named is Muscarinic acetylcholine receptor M1 (Rattus norvegicus) (UniProt P08482). The test is described as follows: qHTS Assay for Antagonists of Acetylcholine Muscarinic M1 Receptor: Kinetic Measurement of Intracellular Calcium Response (AID 943). Note: potency is the fitted concentration of half-maximal effect; nearly all actives have a fitted effect of over 75% in size. The procedure, abridged: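 Intracellular calcium flux, recorded with Fluo-4 in a kinetic plate reader, served as signal; the response to carbachol at EC80 (100 nM final) was taken as maximal over minimal fluorescence after a 10 min compound pre-incubation in rat M1-CHO cells.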
(In general: Quantitative high-throughput screening tests each substance at several concentrations.)

In test [12] the target is Pyruvate kinase (Leishmania mexicana) (UniProt Q27686). The test is described as follows: qHTS Validation Assay for Inhibitors of Leishmania Mexicana Pyruvate Kinase (AID 945).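 Note: 0% = DMSO only neutral control wells.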 The procedure, abridged:
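The enzyme is a highly purified E451W mutant of LmPYK used at 0.2 nM. It converts 0.5 mM PEP and 0.1 mM ADP over 1 h at room temperature; product ATP is quantified by luciferase luminescence relative to DMSO controls.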

For test [13], the target named is Pyruvate kinase PKM (Homo sapiens) (UniProt P14618). The test is described as follows: qHTS Assay for Activators of Human Muscle Pyruvate Kinase (AID 954; active = well fitted curve in the direction sought with a large enough effect, not every such curve was filed as active;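 note: 0% = uninhibited enzyme and -100% = no enzyme or full thiadiazolimine inhibition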). In outline:
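Reaction: 0.1 nM purified PKM2 with 0.5 mM phosphoenolpyruvate and 0.1 mM ADP, room temperature, 1 h. Readout: luciferase-based ATP luminescence after stop reagent. Activators judged against a 0.3 nM enzyme column.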

Test [14] deals with Alpha-galactosidase A (Homo sapiens) (UniProt P06280). The test is described as follows: Counterscreen for Glucocerebrosidase Inhibitors: qHTS Assay for Human alpha-Galactosidase at pH 4.5 (AID 992). Note: 0% is about no effect. The procedure, abridged:
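Concentration-response curves (0.7 nM to 77 uM final) were modeled with the Hill equation to give AC50. Reactions: 2 nM enzyme, 80 uM fluorogenic alpha-galactoside, pH 4.5 citric acid buffer, 20 min, room temperature.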

Test [15] has as its target alpha-glucosidase (Oryza sativa, rice) (UniProt Q653V4). The test is described as follows: Counterscreen for Glucocerebrosidase Inhibitors: qHTS Assay for Rice alpha-Glucosidase at pH 5.0 (AID 997).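 Note: 0% = full activity with enzyme and -100% = basal without enzyme.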 The procedure, abridged: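 Rice alpha-glucosidase (4 nM final) with 400 uM 4-methylumbelliferyl-alpha-D-glucopyranoside in citrate buffer pH 5.0, 20 min at room temperature, stopped at pH 10; fluorescence 365/440 nm, compounds 0.7 nM–77 uM, AC50 from Hill fits.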
On the technique in general: A counterscreen serves to expose hits that act by an unwanted route or on another target.

Test [16] is described as follows: AP1 Signaling Pathway (AID 357; active = well fitted curve in either direction with a large enough effect, not every such curve was filed as active;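 note: ME-180 reporter cells stimulated with EGF at its EC50 level; % is set by controls: 0 for no effect and ±100 for the full control effect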). The settings on record: ME-180 AP-1-bla reporter, EGF-induced, beta-lactamase ratio, 5 h. The procedure, abridged: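 Modulation of EGF-driven AP-1 transcription was assessed with a beta-lactamase reporter in ME-180 cells. Compound and EC50 EGF were co-incubated 5 hours at 37 °C before 2.5-hour CCF4 loading at room temperature and dual-emission reading.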

Test [17] can be described thus: NFAT Signaling Pathway (AID 444; active = well fitted curve in either direction with a large enough effect, not every such curve was filed as active;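 note: carbachol stimulus at about its EC50 of 1 µM final; % is set by controls: 0 for no effect and ±100 for the full control effect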). The settings on record: Jurkat NFAT-bla M1, carbachol, beta-lactamase ratio, 5 h. The procedure, abridged: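 Read-out: CCF4 FRET ratio (460 nm/530 nm) after 1 h RT dye loading, used for %activity and AC50 from titration series. Cells: Jurkat NFAT-β-lactamase/M1 line, treated with compound plus 1 uM carbachol for 5 h, 37 °C.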
Test [18] in a line: Stat Signaling Pathway (AID 446; active = well fitted curve in either direction with a large enough effect, not every such curve was filed as active;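 note: ME-180 cervical cancer cells given 40 pM IL-6 alongside compound; SIE-controlled beta-lactamase reporter measured as 460/530 nm FRET emission ratio; % is set by controls: 0 for no effect and ±100 for the full control effect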). The settings on record: ME-180 SIE beta-lactamase reporter, IL-6 stimulated, 5 h. In outline: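 Screening format detects activators and inhibitors alike: ME-180 SIE-bla cells stimulated at 40 pM IL-6 for 5 hrs with compound, then dual-emission beta-lactamase read at 405 nm excitation.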
The target of test [19] is Mitogen-activated protein kinase 10 (Mus musculus) (UniProt Q61831). The test is described as follows: JNK3 AlphaScreen Assay (AID 530; active = well fitted curve in either direction with a large enough effect, not every such curve was filed as active). The procedure, abridged: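 Room-temperature AlphaScreen kinase assay; pre-activated HepG2 lysate as JNK3 source, biotin-GST-cJun(1-79) substrate, 10 uM ATP, compound 15 min preincubation.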
(In general: In Alpha technology, singlet oxygen from a donor bead excites a nearby acceptor bead.)

Test [20] in a line: qHTS Assay for Lipid Storage Modulators (AID 1519; calls by dose curve). The settings on record: Drosophila S3 cells, BODIPY lipid droplet/cell ratio, laser cytometry, cells loaded with oleic acid. The procedure, abridged:
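Cells seeded at 5,000 per well were treated with compounds over a concentration series and loaded with oleic acid (400 uM, as added). Lipid droplet fluorescence (488 nm excitation, 500-530 nm channel) was read by laser-scanning cytometry and normalized to 20 uM Triacsin C.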

Structures are written as SMILES. Several values for one entry are separate records, joined by “and”; a condition that tells them apart may be missing. Equal values may be shown once. Inconclusive results are not listed. Activity calls are given as the source filed them. Unless noted, calls come from the whole dose curve; as a rule, active = well fitted curve in the direction sought with a large enough effect; inconclusive = small, poorly fitted or top-dose-only effect, or another doubt; inactive = no such curve, though single readings can be large; an effect the other way counts as inactive or inconclusive.

Chain of Ubiquitin carboxyl-terminal hydrolase 1 (Homo sapiens) (O94782 whole entry, looked up): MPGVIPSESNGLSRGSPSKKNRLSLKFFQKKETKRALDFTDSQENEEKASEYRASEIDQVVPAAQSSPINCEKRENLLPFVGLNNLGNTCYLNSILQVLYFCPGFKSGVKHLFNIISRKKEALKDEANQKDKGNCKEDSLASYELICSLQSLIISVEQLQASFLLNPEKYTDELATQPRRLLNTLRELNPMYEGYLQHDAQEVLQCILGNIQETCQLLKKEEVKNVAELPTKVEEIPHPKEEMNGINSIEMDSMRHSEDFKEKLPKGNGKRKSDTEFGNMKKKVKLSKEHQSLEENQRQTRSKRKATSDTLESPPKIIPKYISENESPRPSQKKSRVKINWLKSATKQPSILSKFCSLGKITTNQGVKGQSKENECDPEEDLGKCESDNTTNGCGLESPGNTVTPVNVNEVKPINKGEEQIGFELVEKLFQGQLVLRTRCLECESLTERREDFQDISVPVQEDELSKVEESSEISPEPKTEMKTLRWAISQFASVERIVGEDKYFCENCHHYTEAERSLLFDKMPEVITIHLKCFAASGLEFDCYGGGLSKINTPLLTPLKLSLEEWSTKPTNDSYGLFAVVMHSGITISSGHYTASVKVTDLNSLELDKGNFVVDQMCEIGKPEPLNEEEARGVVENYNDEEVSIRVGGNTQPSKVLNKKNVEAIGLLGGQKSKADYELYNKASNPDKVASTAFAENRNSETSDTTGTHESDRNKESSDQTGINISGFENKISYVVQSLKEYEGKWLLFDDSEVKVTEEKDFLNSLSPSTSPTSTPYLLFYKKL
Chain of 3',5'-cyclic-AMP phosphodiesterase 4B (Homo sapiens) (Q07343 whole entry, looked up): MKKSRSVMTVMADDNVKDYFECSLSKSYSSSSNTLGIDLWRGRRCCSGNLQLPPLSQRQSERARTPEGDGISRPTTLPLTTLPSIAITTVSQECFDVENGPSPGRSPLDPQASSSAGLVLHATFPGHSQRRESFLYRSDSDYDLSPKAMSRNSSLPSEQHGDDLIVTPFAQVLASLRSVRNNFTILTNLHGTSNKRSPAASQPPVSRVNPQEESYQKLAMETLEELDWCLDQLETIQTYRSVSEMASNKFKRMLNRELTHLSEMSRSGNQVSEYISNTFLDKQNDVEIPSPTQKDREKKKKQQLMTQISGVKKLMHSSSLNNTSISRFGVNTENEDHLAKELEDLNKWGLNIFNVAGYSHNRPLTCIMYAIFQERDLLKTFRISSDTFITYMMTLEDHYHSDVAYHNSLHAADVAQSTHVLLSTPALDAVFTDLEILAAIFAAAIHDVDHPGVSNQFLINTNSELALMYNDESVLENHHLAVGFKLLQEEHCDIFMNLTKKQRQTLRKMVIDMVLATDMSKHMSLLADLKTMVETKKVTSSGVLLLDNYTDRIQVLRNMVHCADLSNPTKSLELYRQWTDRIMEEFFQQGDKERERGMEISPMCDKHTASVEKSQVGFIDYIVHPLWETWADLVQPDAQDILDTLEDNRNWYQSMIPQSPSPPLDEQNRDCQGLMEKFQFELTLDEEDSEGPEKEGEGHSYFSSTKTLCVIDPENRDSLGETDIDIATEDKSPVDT
Chain of Glucocorticoid receptor (Homo sapiens) (P04150 whole entry, looked up, the tested form may be a part): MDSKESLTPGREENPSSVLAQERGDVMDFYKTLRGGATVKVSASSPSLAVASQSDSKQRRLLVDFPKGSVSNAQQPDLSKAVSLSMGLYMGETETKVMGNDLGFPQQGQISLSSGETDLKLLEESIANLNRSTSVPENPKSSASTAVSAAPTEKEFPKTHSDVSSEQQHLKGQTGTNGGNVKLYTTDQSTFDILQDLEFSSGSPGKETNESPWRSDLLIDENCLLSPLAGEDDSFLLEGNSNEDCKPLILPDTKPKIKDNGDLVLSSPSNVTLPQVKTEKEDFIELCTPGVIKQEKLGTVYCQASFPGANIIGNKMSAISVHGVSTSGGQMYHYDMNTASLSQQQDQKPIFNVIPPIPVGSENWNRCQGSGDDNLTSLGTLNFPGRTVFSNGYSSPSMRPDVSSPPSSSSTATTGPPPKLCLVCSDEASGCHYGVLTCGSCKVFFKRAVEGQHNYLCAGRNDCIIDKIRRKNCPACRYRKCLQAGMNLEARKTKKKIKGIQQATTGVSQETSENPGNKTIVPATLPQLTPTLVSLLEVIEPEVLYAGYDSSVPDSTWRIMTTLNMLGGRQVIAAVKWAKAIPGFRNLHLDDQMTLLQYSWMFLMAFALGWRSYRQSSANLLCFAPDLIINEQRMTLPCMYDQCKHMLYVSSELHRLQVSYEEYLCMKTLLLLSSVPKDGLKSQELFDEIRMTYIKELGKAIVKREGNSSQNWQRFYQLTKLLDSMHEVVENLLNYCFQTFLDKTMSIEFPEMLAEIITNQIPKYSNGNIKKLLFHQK
Chain of DNA dC->dU-editing enzyme APOBEC-3G (Homo sapiens) (Q9HC16 whole entry, looked up): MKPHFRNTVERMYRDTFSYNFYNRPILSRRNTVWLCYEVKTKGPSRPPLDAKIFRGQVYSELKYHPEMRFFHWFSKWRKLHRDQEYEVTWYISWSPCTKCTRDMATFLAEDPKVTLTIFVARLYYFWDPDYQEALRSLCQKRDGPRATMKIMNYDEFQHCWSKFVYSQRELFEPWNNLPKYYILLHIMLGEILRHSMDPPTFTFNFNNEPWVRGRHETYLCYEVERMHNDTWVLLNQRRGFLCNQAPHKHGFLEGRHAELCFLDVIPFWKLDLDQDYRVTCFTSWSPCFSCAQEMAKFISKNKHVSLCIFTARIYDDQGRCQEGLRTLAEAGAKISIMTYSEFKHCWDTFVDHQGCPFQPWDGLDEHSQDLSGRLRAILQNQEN
Chain of Pyruvate kinase (Leishmania mexicana) (Q27686 2-499 E452W): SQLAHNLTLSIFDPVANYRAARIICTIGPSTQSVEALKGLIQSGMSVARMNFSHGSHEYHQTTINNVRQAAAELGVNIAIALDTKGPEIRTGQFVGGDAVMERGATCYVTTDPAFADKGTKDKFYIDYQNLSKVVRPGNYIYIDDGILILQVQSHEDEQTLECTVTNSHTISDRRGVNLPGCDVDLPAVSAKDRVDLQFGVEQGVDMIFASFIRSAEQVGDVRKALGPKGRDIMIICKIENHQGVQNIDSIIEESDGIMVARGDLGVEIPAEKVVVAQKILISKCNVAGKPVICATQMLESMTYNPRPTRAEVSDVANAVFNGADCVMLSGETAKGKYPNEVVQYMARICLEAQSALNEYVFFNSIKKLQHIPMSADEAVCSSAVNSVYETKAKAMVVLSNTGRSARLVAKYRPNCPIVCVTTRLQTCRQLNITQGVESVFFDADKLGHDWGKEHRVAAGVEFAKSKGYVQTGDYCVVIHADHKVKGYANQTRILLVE
Chain of Muscarinic acetylcholine receptor M1 (Rattus norvegicus) (P08482 whole entry, looked up): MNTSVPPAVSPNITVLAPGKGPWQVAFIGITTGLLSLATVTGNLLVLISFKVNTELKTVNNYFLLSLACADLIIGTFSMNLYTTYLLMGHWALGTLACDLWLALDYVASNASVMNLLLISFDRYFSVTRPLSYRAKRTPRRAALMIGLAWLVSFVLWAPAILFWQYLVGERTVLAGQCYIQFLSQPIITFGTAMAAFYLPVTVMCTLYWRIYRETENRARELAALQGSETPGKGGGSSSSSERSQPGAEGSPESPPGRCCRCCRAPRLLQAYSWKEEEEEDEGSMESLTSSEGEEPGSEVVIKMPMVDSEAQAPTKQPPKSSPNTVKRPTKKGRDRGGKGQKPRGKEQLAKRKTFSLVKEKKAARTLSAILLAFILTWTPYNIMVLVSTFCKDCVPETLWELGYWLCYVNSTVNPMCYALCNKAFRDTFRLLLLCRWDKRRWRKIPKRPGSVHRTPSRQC
Chain of Alpha-galactosidase A (Homo sapiens) (P06280 whole entry, looked up): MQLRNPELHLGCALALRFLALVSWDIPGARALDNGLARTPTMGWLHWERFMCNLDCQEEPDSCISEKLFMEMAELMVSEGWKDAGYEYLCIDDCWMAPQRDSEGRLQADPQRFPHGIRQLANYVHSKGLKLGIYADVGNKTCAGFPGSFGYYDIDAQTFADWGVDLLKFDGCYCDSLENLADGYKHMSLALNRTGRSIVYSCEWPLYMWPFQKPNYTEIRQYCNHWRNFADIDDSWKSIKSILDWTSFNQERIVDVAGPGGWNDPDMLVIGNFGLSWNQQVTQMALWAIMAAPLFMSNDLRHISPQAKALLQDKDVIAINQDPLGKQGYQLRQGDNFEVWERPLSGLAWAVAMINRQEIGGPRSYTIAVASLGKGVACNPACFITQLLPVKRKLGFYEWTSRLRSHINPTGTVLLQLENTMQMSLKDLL
Chain of Pyruvate kinase PKM (Homo sapiens) (P14618 whole entry, looked up): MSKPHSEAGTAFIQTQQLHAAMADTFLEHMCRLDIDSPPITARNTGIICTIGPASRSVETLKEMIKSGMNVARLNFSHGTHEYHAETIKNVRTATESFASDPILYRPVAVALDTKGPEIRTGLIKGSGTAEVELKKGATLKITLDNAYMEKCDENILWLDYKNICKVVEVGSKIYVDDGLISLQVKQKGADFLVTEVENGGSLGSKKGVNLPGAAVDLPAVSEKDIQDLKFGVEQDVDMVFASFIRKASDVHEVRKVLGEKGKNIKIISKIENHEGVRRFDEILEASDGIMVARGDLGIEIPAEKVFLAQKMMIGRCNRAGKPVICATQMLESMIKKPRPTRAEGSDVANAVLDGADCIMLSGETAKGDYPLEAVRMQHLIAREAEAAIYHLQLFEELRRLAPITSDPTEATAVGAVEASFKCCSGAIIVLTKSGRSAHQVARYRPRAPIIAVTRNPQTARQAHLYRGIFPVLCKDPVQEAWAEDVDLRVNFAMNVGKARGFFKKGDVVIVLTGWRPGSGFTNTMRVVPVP

For `CCN(CC)c1ncnc2c1ncn2[C@@H]1O[C@@H](COP(=O)(O)OP(=O)(O)C(Br)(Br)P(=O)(O)O)[C@H](O)[C@H]1O`, the Potency entry in [1], in [2], in test [3] and in test [4] was “inactive” each time.
Regarding `CC1OC(OC2C(CO)OC(OC3C(CO)OC(O)C(O)C3O)C(O)C2O)C(O)C(O)C1NC1C=C(CO)C(O)C(O)C1O` (configuration not stated), the Potency result in test [5], in [1], in test [3] and in test [4] was “inactive” in each case. For the same molecule, the outcome in test [6] and in [7] was inactive.
For `CCCCCCCCCCCCCCCC(=O)O[C@H](CC(=O)O)C[N+](C)(C)C`, the Potency in [8] is > 46 µM (inactive); in [9], > 46 µM (inactive); in test [11], 5.62 µM (active). For the same molecule, the Potency entry in test [10], in test [12], in test [2], in [3] and in test [4] was “inactive” throughout. Further, the molecule was called inactive in test [13], in test [14] and in test [15].
As to `CC(C)NC[C@@H](O)COc1cccc2[nH]ccc12`, the activity change, negative = inhibition in test [16] (at 17.2 µM (top of the series)) was 5.19% (inactive); in [16] (at 38 µM (top of the series)), 17% (inactive) and 4.44% (inactive); in test [17] (at 17.2 µM (top of the series)), 4% (inactive); in test [17] (at 38 µM (top of the series)) it was 1.65% (inactive) and 1.97% (inactive); in [20] (at 25.7 µM (top of the series)) it was 0.0529% (inactive); in test [20] (at 57.5 µM (top of the series)), 6.23% (inactive). The activity, negative = inhibition in test [18] (at 17.2 µM (top of the series)) was 19% (inactive); in [18] (at 38 µM (top of the series)) it was 12.1% (inactive) and 12.9% (inactive). Moreover, the Potency in test [8] is > 46 µM (inactive) and > 20.6 µM (inactive); in test [9], > 46 µM (inactive) and > 20.6 µM (inactive). The Potency entry in test [19], in test [10], in test [1] and in test [3] was “inactive” in each case. Further, the max response in [20] (measured here: cell count channel max response) is -7.16% and 6.39%; in [20] (measured here: lipid channel max response) it was -7.67% and 11.8%.

The values are drawn from PubChem BioAssay (NCATS).
